Structures are written as SMILES. The campaign covered roughly 2,300 compounds. About 1,200 (52%) were called active. About 34% were inconclusive and are not listed. The set was probably picked from earlier hits. This is one part of the list. Unmarked numbers belong to inactive results. Calls follow the shape of the dose curve; as a rule, active = well fitted inhibition curve with a large enough effect; inconclusive = small, poorly fitted or top-dose-only effect, or effect the other way; inactive = no such curve, though single readings can be large or run the other way.

The record followed here is PubChem BioAssay AID504850 (National Center for Advancing Translational Sciences (NCATS), 2011).
% is scaled to controls: 0 for no effect and ±100 for the full control effect; potency is read from the fitted curve at half-maximal effect.

A short description of the test: Confirmation screen for delayed death inhibitors of the malarial parasite plastid, 48 hour incubation. Also: nearly all actives have a fitted effect of over 65% in size. Particulars: P. falciparum-infected erythrocytes, luciferase growth; series mostly up to 28.7 µM; activity change, negative = inhibition: at the top concentration. In short, it runs like this: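 Erythrocytes infected with luciferase-expressing P. falciparum (2% hematocrit, 0.1% parasitemia) incubated with compounds 48 hours at 37 C, 5% CO2, in RPMI/Albumax. Growth inhibition scored as reduced luminescence after detection reagent.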
Take `CCOC(=O)c1c(-c2ccc(F)cc2)csc1NC(=O)c1c(-c2ccccc2)noc1C`: the Potency was 8.91 µM (active). The same measure, in the same setting: the value for `CC(SC#N)C(=O)C12CC3CC(CC(C3)C1)C2` (stereo unspecified) was 8.91 µM (active).

In the case of `Cc1c(OC(C)C(=O)N2C[C@H]3C[C@@H](C2)c2cccc(=O)n2C3)ccc2c3c(c(=O)oc12)CCC3` (stereo partly specified), the Potency is 12.6 µM (active). Take `Cc1onc(-c2c(F)cccc2Cl)c1-c1nnc(-c2ccc(C(F)(F)F)cc2)o1`: the Potency was 5.62 µM (active).

Regarding `Cc1ccc(C(=O)NNc2c3ccccc3nc3ccccc23)cc1`, the Potency is 15.8 µM (active). Regarding `C=CCNC(=O)c1onc(CSc2cc(C)cc(C)c2)c1C(=O)O`, the “activity change, negative = inhibition” value was -17.8%. Take `COc1cccc(NC(C)C(=O)Nc2cc([N+](=O)[O-])ccc2Cl)c1` (stereo unspecified): the Potency was 3.16 µM (active). The same measure, in the same setting: the value for `COC(=O)c1ccc(C2N=C(c3cccs3)CC(c3ccccc3O)N2)cc1` (stereo unspecified) was 8.91 µM (active); that for `O=C(Nc1ccccc1)C1=C[C@@H](C2CCCCC2)C[C@@H](OCc2ccc(CO)cc2)O1` was 11.2 µM (active). In the case of `OC1(c2cccs2)CN(c2ccc(Br)cc2)C2=[N+]1CCCS2` (stereo unspecified), the Potency was 12.6 µM (active). Take `Cc1cc(C(=O)OC(C)C(=O)Nc2nc(-c3ccccc3)cs2)c(C)o1` (stereo unspecified): the “activity change, negative = inhibition” value was -23.8%.

As for `Cc1c(OC(C)C(=O)NCC2CCC(C(=O)O)CC2)ccc2c1oc(=O)c1ccccc12` (stereo unspecified), the Potency is 14.1 µM (active). Consider `C[N+]1(CCCCSc2ccc(O)cc2)CCCCC1`, for which the Potency was 7.08 µM (active). Same read-out and setting: next, `C=CCSC(=C(C#N)C#N)c1cc2c([nH]1)CCCC2`: 7.08 µM (active); `COc1ccc(-c2nc3c(c(=O)c4ccccc4n3C)c(=O)n2Cc2ccccc2)cc1`: 10 µM (active); `CCCCCCCNC(=O)C1(CC2CC(c3ccc(Cl)cc3)=NO2)CCN(C(=O)Cc2ccc(F)cc2)CC1` (stereo unspecified): 11.2 µM (active). Consider `O=C(CSc1nnc(CNc2ccc(F)cc2)o1)c1ccccc1`, for which the “activity change, negative = inhibition” value is -19.3%. For the molecule `CC(C)C[C@H](NC(=O)c1nc[nH]c1C(=O)N1CCN(C(=O)OC(C)(C)C)CC1)C(=O)OC(C)(C)C`, the Potency is 11.2 µM (active).

For the molecule `O=C(Cc1cn2ccsc2n1)Nc1nc2c(s1)CCCC2`, the “activity change, negative = inhibition” value was -7.92%. On the same count and under the same terms, next, `Fc1ccc(C2CC(c3ccco3)=NN2c2ccccc2)cc1` (stereo unspecified): -23.2%.

On to `CC(Oc1cccc(Cl)c1)C(=O)Nc1cc(S(=O)(=O)N2CCOCC2)ccc1N1CCCCC1` (stereo unspecified), for which the Potency is 5.01 µM (active). Still for that read-out and setting: next, `Cc1cnc(CNC(=O)c2ccc3oc(Cc4ccccc4)nc3c2)[nH]1`: 15.8 µM (active). As to `COC(=O)c1c(-n2c(C)cc(C=O)c2C)sc2c1CCCC2`, the Potency was 14.1 µM (active). The same measure, in the same setting: the value for `Cc1[nH]c(C)c(C(=O)/C=C/c2ccc([N+](=O)[O-])cc2)c1C` was 12.6 µM (active). Regarding `COc1ccccc1Nc1nnc(SCc2cc(=O)n3ccsc3n2)s1`, the Potency was 12.6 µM (active). As to `Cc1ccc(NC(=O)c2nnn(CC(=O)Nc3ccc4c(c3)OCO4)c2N)cc1C`, the “activity change, negative = inhibition” value was -13.9%.
